High-throughput results (PubChem BioAssay)
DAX1 inh-1 = DAX1 (NR0B1) inhibitors on StAR promoter, primary screen, cell-based, luminescence, SF-1 (NR5A1), full-length DAX-1; HEK293T StAR-luciferase reporter, SF-1/DAX-1 repression relief; inhibition, % at 6.8 µM; hit rate 1.1% among 370,000; AID 652010, 2013;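 active means inhibition above the mean over all tested compounds plus 3 SD, cut at about 3.6% in these data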;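 further: higher inhibition means more luminescence from relief of DAX-1 repression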
AHR activator = AHR activators, primary screen, cell-based, luminescence, luciferase reporter, human; Aryl hydrocarbon receptor (Homo sapiens), P35869; AHR-responsive luciferase reporter cells; activation, % at 5 µM; hit rate 2.5% among 320,000; in the data active means activation above about 47%
DAX1 inh-2 = DAX1 (NR0B1) inhibitors, primary screen, cell-based, HEK293, Gal4-DAX1, luciferase luminescence. Nuclear receptor subfamily 0 group B member 1 (Homo sapiens), P51843. HEK293 Gal4-DAX1 luciferase reporter. inhibition, % at 6.75 µM. hit rate 0.99% among 340,000. AID 504766, 2011;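 active means inhibition above the mean over all tested compounds plus 3 SD, cut at about 4.2% in these data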;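 further: inhibition shows as a rise in luminescence from relieved DAX1 repression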
Target sequence (P51843 207-470 limits assumed): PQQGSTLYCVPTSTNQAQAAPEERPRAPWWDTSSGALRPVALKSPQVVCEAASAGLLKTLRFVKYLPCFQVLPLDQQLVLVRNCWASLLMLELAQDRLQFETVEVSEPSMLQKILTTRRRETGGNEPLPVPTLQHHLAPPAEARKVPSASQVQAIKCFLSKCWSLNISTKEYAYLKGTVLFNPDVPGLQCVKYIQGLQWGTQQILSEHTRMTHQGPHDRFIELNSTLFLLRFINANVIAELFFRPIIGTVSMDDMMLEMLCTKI
ssDAF12 agonist = S. stercoralis DAF-12 nuclear receptor activators, primary screen, cell-based, luminescence, HEK293, GRIP1 co-expression, lit1-tk-luc | Nuclear hormone receptor DAF-12 (Strongyloides stercoralis) | HEK293 ssDAF-12/GRIP1 lit1-tk-luc reporter; % of 3 µM dafachronic acid response | activation, % at 6.8 µM | hit rate 1% among 370,000;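 active means activation above the mean over all tested compounds plus 3 SD, cut at about 0.9% in these data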
hgDAF12 agonist = H. glycines DAF-12 receptor agonists, primary screen, cell-based, luminescence, HEK293, GAL4 fusion, UAS-luciferase; Nuclear hormone receptor DAF-12 (Heterodera glycines), GAL4 fusion; HEK293 GAL4-hgDAF12 UAS-luciferase reporter, agonist luminescence; normalized to butyrate control; activation, % at 6.8 µM; hit rate 1.8% among 370,000;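 active means activation above a cutoff set at the mean of all screened compounds plus 3 SD, cut at about 10% in these data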
hcDAF12 agonist = H. contortus DAF-12 nuclear receptor activators, primary screen, cell-based, luminescence, HEK293, lit1-tk-luc reporter; hit rate 1.4% among 370,000; HEK293 hcDAF-12 lit1-tk-luc reporter; 0% DMSO, 100% Δ7-dafachronic acid; activation, % at 6.8 µM;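 active means activation above the mean of all tested compounds plus 3 SD, cut at about 5.5% in these data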
LXR ag = LXR agonists, Gal4 luciferase reporter, confirmation, counter-screen for hcDAF-12 agonist project, cell-based, luminescence, HEK293, H. contortus campaign. HEK293 Gal4-LXR tk-luc reporter, 24 h; normalized: DMSO 0%, positive control 100%. activation, % at 6.8 µM. 3,400 tested, under 10 active. shares compounds with hcDAF12 agonist;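 active means mean percent activation of the reporter above a cutoff set as the average over tested compounds plus their standard deviation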
hcDAF12 conf = H. contortus DAF-12 receptor agonists, confirmation, cell-based, luminescence, HEK293, lit1-tk-luc, triplicate. shares compounds with hcDAF12 agonist. HEK293 hcDAF-12 lit1-tk-luc reporter; % of Δ7-dafachronic acid response. activation, % at 6.8 µM. hit rate 61% among 3,400;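 active means mean activation across triplicate tests above the threshold derived from the earlier primary screen, cut at about 5.5% in these data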
Of the large screens only hits and unclear results are named; the others gave an inactive call (follow-up assays come after a bar, where shown). An excerpt weighted towards active compounds, which were near 5.7% of everything screened.

C=CCn1c(SCC(=O)Nc2ccc(-c3nc4ccc(C)cc4s3)cc2)nnc1-c1ccncc1	hgDAF12 agonist 12.8, hcDAF12 agonist 7.0 | LXR ag inactive | hcDAF12 conf inactive
O=C(CN1CCOCC1)Nc1ccc(OC(F)(F)F)cc1	none
CC1CCCCN1C(=O)CSc1nnc(-c2ccccc2O)o1 (stereo not drawn)	ssDAF12 agonist 1.7, hgDAF12 agonist 16.0, hcDAF12 agonist 15.2 | LXR ag inactive | hcDAF12 conf 20.5
CC(=O)Nc1sc2c(c1C#N)CCCC2	none
COC(=O)[C@@]12C[C@@H](CC(=O)NCc3cccc4ccccc34)C(=O)N(CCc3ccc(OC)c(OC)c3)C1=CCC(C)(C)C2	none (no result: AHR activator, DAX1 inh-2)
O=C1/C(=C\c2ccncc2)CCc2ccccc21	none
COc1ccc(C(C)c2cc3c(cc2OCC(=O)O)OCO3)cc1 (stereo not drawn)	none (no result: AHR activator, DAX1 inh-2)
CC(=O)c1ccc(Nc2cc(C)nc3ccccc23)cc1	none
C/C(=N/NC(=O)c1cccs1)c1cccs1	DAX1 inh-2 7.1, hgDAF12 agonist 13, hcDAF12 agonist 6.9 | LXR ag inactive | hcDAF12 conf inactive
c1ccc(C2=NN(c3ccccc3)CC2)cc1	DAX1 inh-2 4.3, hgDAF12 agonist 11, hcDAF12 agonist 6.7 | LXR ag inactive | hcDAF12 conf inactive
O=C(NC1=NCCS1)c1cc(-c2ccc(F)cc2)nc2ccccc12	none
O=C(Cn1nc(C(=O)O)c2ccccc2c1=O)c1c[nH]c2ccccc12	hcDAF12 agonist 7.3 | LXR ag inactive | hcDAF12 conf inactive
COc1ccc(S(=O)(=O)N2N=C(c3cccc(NS(C)(=O)=O)c3)CC2c2ccco2)cc1 (stereo not drawn)	none
O=C(CSc1nnc(-c2ccccc2O)o1)N1CCOCC1	hcDAF12 agonist 11.4 (no result: AHR activator) | LXR ag inactive | hcDAF12 conf inactive
CCC(=O)Oc1ccc(-c2cnc3ccccc3n2)cc1	hgDAF12 agonist 11, hcDAF12 agonist 7.1 | LXR ag inactive | hcDAF12 conf 10
NC(=O)CC(NC(=O)Cc1ccc(Br)cc1)c1ccc(N2CCN(c3ccc(F)cc3)CC2)c([N+](=O)[O-])c1 (stereo not drawn)	none
Nc1nc2c(-c3ccc([N+](=O)[O-])cc3)nnn2c2ccccc12	none (no result: AHR activator, DAX1 inh-2)
COc1cc(OC)cc(-c2nc3cc(C)ccc3o2)c1	DAX1 inh-1 3.8, AHR activator 57.6, ssDAF12 agonist 2.3, hcDAF12 agonist 17.3 | LXR ag inactive | hcDAF12 conf 12.6
COc1cccc(CN(C)CC(=O)Nc2sc3c(c2C#N)CCC3)c1OC	none
C=C1CSc2nc(=O)c3c4c(sc3n21)CCCC4	hcDAF12 agonist 7.0 | LXR ag inactive | hcDAF12 conf inactive
O=C(Nc1nc2c(ccc3ccccc32)s1)c1ccco1	AHR activator 66.1, hcDAF12 agonist 6.7 | LXR ag inactive | hcDAF12 conf inactive
O=C(Nc1ccc(F)cc1F)Nc1ccc(F)cc1F	none
Cn1c(C(=O)Nc2ccccc2)cc2sccc21	AHR activator 56.5, ssDAF12 agonist 1.4, hgDAF12 agonist 11.1, hcDAF12 agonist 7.0 | LXR ag inactive | hcDAF12 conf 11.7
COC(=O)c1sc(NC(=O)c2oc3ccccc3c2C)nc1C	hcDAF12 agonist 8.2 | LXR ag inactive | hcDAF12 conf inactive
